# PubChem BioAssay AID1347047 (National Center for Advancing Translational Sciences (NCATS), 2019)
# Hit rate of the full screen: of about 1,400 compounds, about 10 (0.7%) were called active. Where a call stands in place of a potency, no number is given. Not shown: some 2% with an inconclusive outcome. The call rests on the fitted dose curve; in most records, active means well fitted inhibition curve with a large enough effect; inconclusive means small, poorly fitted or top-dose-only effect; inactive means flat fitted curve, though single readings scatter. This excerpt belongs to a sample that is enriched for actives.
# Target: Luciferin 4-monooxygenase (Photinus pyralis) (UniProt P08659)
# Sequence (P08659 whole entry, looked up): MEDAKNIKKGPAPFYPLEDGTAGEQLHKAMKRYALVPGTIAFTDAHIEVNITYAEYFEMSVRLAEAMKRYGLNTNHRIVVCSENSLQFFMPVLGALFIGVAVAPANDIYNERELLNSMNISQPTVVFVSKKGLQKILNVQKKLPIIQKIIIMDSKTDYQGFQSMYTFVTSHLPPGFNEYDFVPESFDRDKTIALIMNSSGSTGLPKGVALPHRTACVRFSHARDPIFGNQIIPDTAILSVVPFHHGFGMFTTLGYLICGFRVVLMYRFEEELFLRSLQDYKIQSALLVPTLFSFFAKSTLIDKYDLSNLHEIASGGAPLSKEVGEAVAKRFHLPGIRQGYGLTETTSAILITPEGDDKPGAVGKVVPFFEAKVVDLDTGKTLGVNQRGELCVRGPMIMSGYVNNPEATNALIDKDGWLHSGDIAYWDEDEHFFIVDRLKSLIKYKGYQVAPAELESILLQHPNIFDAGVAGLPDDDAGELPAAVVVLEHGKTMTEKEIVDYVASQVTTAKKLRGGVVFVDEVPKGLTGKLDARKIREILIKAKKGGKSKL
# Assay: Natriuretic polypeptide receptor (hNpr1) antagonism - Confirmation firefly luciferase (FLuc) inhibition counterscreen
# Details: purified FLuc enzyme, luminescence, Km substrate; series mostly up to 57.6 µM
# Description: Firefly (Photinus pyralis) luciferase (FLuc) is one of the more frequently used transcriptional reporter genes, and it has also been developed as a cellular sensor for cyclic nucleotides. (Fan F & Wood KV, 2007; Fan F et al., 2008) However, a significant number of compounds that populate chemical libraries have been identified as FLuc ligands which can be mistaken for modulators of the intended targeted pathways, receptors or enzymes. (Auld, DS et al. 2008; Thorne, N et al. 2012) Therefore, the FLuc enzyme assay conducted at sensitive Km level substrate conditions is used to counter-screen for potential FLuc ligands. Auld DS, Thorne N, Nguyen DT & Inglese J A specific mechanism for nonspecific activation in reporter-gene assays. ACS Chem Biol. 2008, 3: 463-470. DOI: 10.1021/cb8000793 Fan F, Binkowski BF, Butler BL, Stecha PF, Lewis MK, Wood KV. Novel genetically encoded biosensors using firefly luciferase. ACS Chem Biol. 2008, 3: 346-351. DOI: 10.1021/cb8000414 Fan F and Wood KV. Bioluminescent assays for high-throughput screening. Assay Drug Dev Technol. 2007, 5: 127-136. […] Chemistry & Biology, 2012, 19: 1060-1072. DOI.org/10.1016/j.chembiol.2012.07.015
# PROTOCOL TABLE (as described by Inglese J, Shamu CE and Guy RK. 2007) SEQUENCE No. (e.g., 1, 2, 3, etc.); PARAMETER (e.g., Cells, Incubation, Reagent, etc.); VALUE and DESCRIPTION. FLUC KM ENZYME COUNTERSCREEN (Thorne, N.T. et al. 2012) 1. Reagent. Add 3 uL of D-luciferin substrate buffer per well into Greiner 1536-well white/solid bottom high base, medium bind plates. 2. Compounds. Library compounds and PTC124 control added at 23nL per well, transferred by Pin Tool. 3. Incubation. Incubate plates at room temperature for […], protect from light. 4. Reagent. Add 1uL of P. pyralis luciferase (FLuc) per well of Greiner 1536-well plates. 5. Incubation. Incubate plates at room temperature for 10 min., protect from light. 6. Detector. FLuc luminescence measured using CCD-based camera (Viewlux). NOTES (numbers refer to Sequence numbers above) 1. Substrate buffer: 10 uM D-luciferin final concentration in 50 mM Tris-Acetate, pH 7.6, 10 mM Mg-Acetate, 10 uM ATP, 0.01% Tween-20, and 0.05% BSA buffer added at 3uL/well to 13 x Greiner 1536-well white/solid bottom high base, medium bind plates. 2. PTC124 stock solution prepared (10 mM in DMSO; Auld D.S. et al. 2010). Working dilution for dispense = 10 mM stock dilution (57.5 uM final concentration; 16-pt 1:3 titration in duplicate = final concentration range of 57.5 uM - 4 pM). 23nL of library compounds, PTC124 control or DMSO vehicle control transferred to the 13 substrate-containing Greiner white/solid bottom high base, medium bind plates in 11 interplate 1:3 titrations (see Yasgar, A. et al. 2008) with Pintool. 3. Substrate incubated for 30-50 min. at ambient temperature protected from light with metal lid. 4. Enzyme solution: 10 nM P. pyralis luciferase (FLuc) final concentration in 50 mM Tris-Acetate, pH 7.6 added at 1uL to 13 x Greiner 1536-well white/solid bottom high base, medium bind plates. 5. Substrate and enzyme incubated with test library compounds and controls for 10 min. at ambient temperature protected from light with metal lid. 6. Read final Luminescence on the ViewLux. [Exposure = 30 s.; Gain = High; Speed = Slow; and Binning = 2X.] REFERENCES: Auld DS, Lovell S, Thorne N, Lea WA, Maloney DJ, Shen M, Rai G, Battaile KP, Thomas CJ, Simeonov A, Hanzlik RP and Inglese J. Molecular basis for the high-affinity binding and stabilization of firefly luciferase by PTC124. […] Chemistry & Biology, 2012, 19: 1060-1072. doi.org/10.1016/j.chembiol.2012.07.015 Yasgar A, Shinn P, Jadhav A, Auld DS, Michael S, Zheng W, Austin CP, Inglese J and Simeonov A, Compound Management for Quantitative High-Throughput Screening. J. Assoc. Lab. Auto., 2008, 13: 79-89. doi: 10.1016/j.jala.2007.12.004
# Potency means the concentration at half of the fitted maximal effect.
row,SMILES,Potency
1,COc1ccc(-c2noc(CC3CCN(C(=O)Cc4ccccc4)CC3)n2)cc1,inactive
2,Fc1ccc(CNC[C@H]2Cn3c(-c4ccc5c(c4)OCCO5)cnc3CO2)cc1,inactive
3,O=C(c1ccc2cc[nH]c2c1)N1CCC2(CC1)N=C(c1ccc(Cl)cc1)NO2,inactive
4,O=C(NCc1nnc2cc(-c3nc(C4CC4)no3)ccn12)c1ccc(F)cc1Cl,inactive
5,Cc1c[nH]c(CN2CCCC(CCc3ccc(F)cc3F)C2)c(C)c1=O (stereo not drawn),inactive
6,COc1cccc(-c2noc(CC3CCN(C(=O)c4ccc(F)cc4)CC3)n2)c1,inactive
7,CC1=NS(=O)(=O)N(C)C=C1C(=O)OCc1noc(-c2ccco2)n1,inactive
8,CC(C)c1noc(-c2cn(C3CCN(C(=O)c4ccc(N(C)C)cc4)C3)nn2)n1 (stereo not drawn),inactive
9,O=[S+]1([O-])NCC2(CCCN(Cc3ccc(C(F)(F)F)cc3)C2)Oc2ncccc21 (stereo not drawn),inactive
10,CC(C)c1nncn1C1CCN(S(=O)(=O)c2cccc(Br)c2)CC1,inactive
11,COc1ccc(C2Cn3nnc(C(=O)N4CCN(C(=O)c5ccc(C)cc5C)CC4)c3CO2)cc1 (stereo not drawn),inactive
12,CC1(CCCCc2ccccc2)COc2ccc(C(=O)N3CC[S+](=O)([O-])CC3)cc2N1 (stereo not drawn),inactive
13,C1CCC(COCCc2noc(C3CNC3)n2)C1,inactive
14,COc1ccc(-c2noc(CC3CCN(C(=O)Cc4ccc(OC)c(OC)c4)CC3)n2)cc1,inactive
15,Cc1ccc(C(=O)N2CCN(c3cc(-c4ccc(Cl)cc4)[nH]n3)CC2)c(C)c1,inactive
16,O=C(c1ccccc1)N1CCNc2cnc(Nc3cccc(C(F)(F)F)c3)nc2C1,inactive
17,COC(=O)c1cccc(NC(=O)CCNc2c(C)nc3cnccn23)c1,inactive
18,COc1ccc(CC(=O)N2CCC(Cc3nc(-c4ccccc4)no3)CC2)cc1OC,inactive
19,Cc1nc(-c2ccncc2)ncc1C(C)Nc1ncnc(C)c1C (stereo not drawn),inactive
20,Cc1ccc2c(c1)nc1n2[C@@H](CNS(=O)(=O)c2ccccc2)COC1,inactive
21,Cc1cccc(-c2cccc(CN)c2)c1,inactive
22,Cc1ccc2nc(C3CCCN(Cc4ccc(C#N)cc4)C3)[nH]c(=O)c2c1 (stereo not drawn),inactive
23,COc1ccccc1Nc1cnc2ccc(N(C)Cc3cccnc3)nn12,inactive
24,CC(C)c1cc(C(=O)N2CCC(n3cc(-c4ccccn4)nn3)CC2)n(C)n1,inactive
25,COc1ccc(-c2noc(CC3CCN(C(=O)Cc4ccc(C)cc4)CC3)n2)cc1,inactive

row,SMILES,Potency
1,CC1(C(=O)NCc2ccc3c(c2)OCO3)CCc2cnc(NCc3ccccc3)nc21 (stereo not drawn),inactive
2,COc1ccc(CCNC(=O)c2noc(-c3ccc(C)cc3)n2)cc1OC,inactive
3,COc1ccc(OCC2(C)COc3ccc(C(=O)Nc4cccnc4)cc3N2)cc1 (stereo not drawn),inactive
4,O=C(NCC1CC1)c1nc2c(o1)CCN(Cc1cccc(F)c1F)CC2,inactive
5,O=C(c1ccc(F)cc1F)N1CCN(c2cc(-c3ccc(Cl)cc3)[nH]n2)CC1,inactive
6,CN(C)CCNC(=O)C(C)(C)Oc1nn(Cc2cccc(Cl)c2)c2ccccc12,inactive
7,COC(=O)C1=C(C)N=C2SC=C(CC(=O)NCCC(C)C)N2C1c1ccccc1Cl (stereo not drawn),inactive
8,O=C(c1ccccc1)N1CCC(C(=O)N2CCC(Cc3nc(-c4ccc(F)cc4)no3)CC2)CC1,inactive
9,Cc1cccc(CN2CCc3nc(C(=O)Nc4ccc(Cl)cc4)oc3CC2)c1,inactive
10,O=c1[nH]c(C2CCCN(Cc3ccccn3)C2)nn1-c1ccc(Cl)cc1 (stereo not drawn),inactive
11,Cc1nn2c(c1-c1ccccc1-c1ccccc1)N(CC1CC1)CCC2,inactive
12,COc1ccc(C2Cn3nnc(C(=O)N4CCN(C(=O)c5cccc(Cl)c5)CC4)c3CO2)cc1 (stereo not drawn),inactive
13,CN(Cc1csc(-c2ccccc2)n1)c1cc(C2CC(O)C2)nc(N)n1 (stereo not drawn),inactive
14,Cc1ccc(C)c(C(=O)N2CCC3(CC2)N=C(c2ccc(Cl)cc2)NO3)c1,inactive
15,c1ccc(CO[C@@H]2CO[C@H]3[C@@H]2OC[C@@H]3n2nnnc2SCc2ccco2)cc1,inactive
16,Cc1noc(C)c1-c1cnc2[nH]cc(CC(=O)N3CCOCC3)c2c1,inactive
17,Cc1ccc(OCc2nc(C3CCN(C(=O)CCc4nc5ccc(Cl)cc5[nH]4)CC3)no2)cc1,inactive
18,O=C(c1ccc(F)cc1Cl)N1CCC(n2cc(-c3nc(-c4ccccc4)no3)nn2)C1 (stereo not drawn),inactive
19,O=C1NCN(Cc2ccc(Cl)cc2)C12CCN(Cc1ccccc1)CC2,inactive
20,O=C(c1ccccn1)N1CC(Oc2ccc(-c3noc(C4CC4)n3)cc2)C1,inactive
21,COc1cccc(C2C(C(=O)Nc3ccccc3)=C(C)N=C3SC=C(CC(=O)NCC(C)C)N32)c1 (stereo not drawn),inactive
22,CCN(CCCNC(=O)c1nnn2cc(-c3ccccc3)[nH]c(=O)c12)c1ccccc1,inactive
23,Cc1nn2c(c1-c1ccnn1C(C)C)N(CC1CCOCC1)CCC2,inactive
24,O=C1Nc2ccccc2CN(Cc2ccccc2)C12CCNCC2,inactive
25,COc1ccc(-c2noc(CC3CCN(C(=O)CC4CCCCC4)CC3)n2)cc1,inactive

row,SMILES,Potency
1,COc1ccc(S(=O)(=O)N2CCc3c(C(=O)NCCc4ccccn4)cccc32)cc1,inactive
2,Cc1cccc(C(=O)N2CCC3(CC2)CC(N(Cc2ccc(F)cc2)C2CC2)CCO3)c1 (stereo not drawn),inactive
3,O=C(N1CCN(c2cc(-c3ccc(Cl)cc3)[nH]n2)CC1)C1(c2ccccc2)CC1,inactive
4,COc1cccc(NC(=O)Cn2c(N(C)Cc3ccccc3)nc(C)cc2=O)c1,inactive
5,CC(=O)N1CCC(NC[C@H]2O[C@H](Cc3cc(-c4cccc(O)c4)on3)CC[C@@H]2O)CC1,inactive
6,COc1ccc(C(=O)N2CCC(n3cc(-c4nc(C(C)C)no4)nn3)CC2)cc1F,inactive
7,O=C1c2cnc(-c3ccc(Cl)cc3)nc2OCCN1Cc1ccccc1,2.5 µM (active)
8,Cc1noc(C)c1-c1cc(-c2ccccc2Oc2ccccc2)cn2cncc12,inactive
9,CC1=NS(=O)(=O)N(C)C=C1C(=O)OCc1nc(-c2ccc(C)cc2)no1,inactive
10,O=C(c1cccc(F)c1)N1CCOC[C@H](Oc2ccc(C(F)(F)F)cc2)C1,inactive
11,COc1cccc(C2Cn3nnc(-c4nc(-c5ccccc5)no4)c3CO2)c1 (stereo not drawn),inactive
12,N#Cc1cccc(CN2CCC(C3=NC(O)c4cc(F)ccc4N3)CC2)c1 (stereo not drawn),inactive
13,Cc1cc(CNC(=O)c2ccc(-c3ccccc3Cl)o2)n(C)n1,inactive
14,O=C(CCC1CCN(C(=O)c2ccccc2F)CC1)Nc1cccc(Cl)c1,inactive
15,COc1ccc(C(CC(=O)N(C)Cc2cc(C3CC3)n[nH]2)c2ccccc2)cc1 (stereo not drawn),inactive
16,Cc1cc(N2CCCC(Cn3cc(Cc4ccccc4)nn3)C2)nc(N)n1 (stereo not drawn),inactive
17,O=C(c1cc(F)ccc1Cl)N1CCN(c2cc(-c3ccc(F)cc3)[nH]n2)CC1,inactive
18,COc1cccc(CNC(=O)Cn2c(N(C)Cc3ccccc3)nc(C)cc2=O)c1OC,inactive
19,Cc1cccc(C(=O)N2CCC(Oc3ccc(-c4noc(C(C)C)n4)cc3)C2)c1 (stereo not drawn),inactive
20,CCc1ccc(C(=O)N2CCN(c3cc(-c4ccc(F)cc4)[nH]n3)CC2)cc1,inactive
21,CN1CCN(C(=O)C(C)(C)Oc2nn(Cc3cccc(Cl)c3)c3ccccc23)CC1,inactive
22,COc1ccc(CN2C(=O)CO[C@H]3CN(Cc4ccc5c(c4)OCO5)C[C@H]32)cc1,inactive
23,OC1(Cc2cc(-c3ccccc3)no2)CCN(c2ncncn2)CC1,inactive
